Source: PubChem
D2 antagonist: HTS Assay for Allosteric Antagonists of the Human D2 Dopamine Receptor: Primary Screen for Antagonists; D(2) dopamine receptor (Homo sapiens), P14416; inhibition, % at 10 µM; actives 2% (n = 340,000); HEK293 TREx D2 cells, calcium flux, dopamine EC80; in the data active = inhibition above about 30%; inactive = below that, where a call was filed; note: 0% is about no effect
Target sequence (P14416 whole entry, looked up): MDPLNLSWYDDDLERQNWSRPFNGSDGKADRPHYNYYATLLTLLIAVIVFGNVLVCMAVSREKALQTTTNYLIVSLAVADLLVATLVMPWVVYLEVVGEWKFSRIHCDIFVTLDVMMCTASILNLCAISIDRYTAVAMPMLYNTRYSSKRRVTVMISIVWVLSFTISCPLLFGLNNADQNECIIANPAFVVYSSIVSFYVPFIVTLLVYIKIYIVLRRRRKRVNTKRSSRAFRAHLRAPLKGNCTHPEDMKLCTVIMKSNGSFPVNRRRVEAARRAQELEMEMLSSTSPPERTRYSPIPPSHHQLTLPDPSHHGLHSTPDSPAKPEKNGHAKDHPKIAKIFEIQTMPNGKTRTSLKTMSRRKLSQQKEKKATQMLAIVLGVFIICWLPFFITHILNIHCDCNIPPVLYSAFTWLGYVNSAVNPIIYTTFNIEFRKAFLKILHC
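Overnight-induced (tetracycline, 30 C) HEK293 T-REx cells carrying force-coupled D2 receive a no-wash calcium dye, then compound, then EC80 dopamine at 180 s; signals are read kinetically throughout.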
D2 PAM-1: Beta-Arrestin HTS for Positive Allosteric Modulators of the Human D2 Dopamine Receptor: Potentiators. D(2) dopamine receptor (Homo sapiens), P14416. DiscoveRx D2 beta-arrestin cells, luminescence, 90 min; 100% = 57 uM dopamine signal. potentiation, % (no concentration beside the values). actives 0.23% (n = 360,000). AID 624464, 2012; in the data active = potentiation above about 50%; inconclusive = mostly about 30% to 49%
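PathHunter D2 cells, attached overnight at 37 deg C, received compound in DMSO plus dopamine at EC20 (50 nM final) for 90 min at 37 deg C. Beta-arrestin recruitment was read as luminescence after 1 h with detection reagent at ambient temperature.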
D2 ag-1: HTS Assay for Allosteric Agonists of the Human D2 Dopamine Receptor: Primary Screen for Agonists; activation, % at 2 µM; HEK293 T-REx D2 cells, calcium flux agonist mode; actives 0.53% (n = 340,000); D(2) dopamine receptor (Homo sapiens), P14416;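 active = activation over 3 SD above normal in the single-dose calcium agonist read, cut at about 30% in these data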; note: 0% is about no effect
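Tetracycline-induced HEK293 T-REx cells with force-coupled D2 receptor, plated overnight at 30 C, loaded with no-wash calcium dye. After a 10 s baseline, compound was pin-added and calcium flux read kinetically for 180 s; calcium rises flagged agonists.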
D2 PAM-2: HTS Assay for Positive Allosteric Modulators of the Human D2 Dopamine Receptor: Primary Screen for Potentiators. HEK293 T-REx D2, calcium flux, EC20 dopamine potentiation. potentiation, % at 10 µM. actives 0.34% (n = 340,000);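 active = potentiation over 3 SD above the plate norm, cut at about 30% in these data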; note: 0% is about no effect
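Cells plated with tetracycline inducer and held overnight at 30 C; calcium dye loaded 30–90 min at room temperature; baseline taken, compound added and read 180 s; EC20 dopamine then added and read 180 s.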
D2 ag-2: Beta-Arrestin HTS for Positive Allosteric Modulators of the Human D2 Dopamine Receptor: Agonists; D(2) dopamine receptor (Homo sapiens), P14416; DiscoveRx PathHunter D2 beta-arrestin, luminescence, 90 min; 100% = 57 uM dopamine signal; activation, % (test concentration not listed); actives 0.084% (n = 360,000); AID 624465, 2012; in the data active = activation above about 40%; inconclusive = between about 15% and that limit
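Agonist mode: compounds alone added to overnight-plated D2 PathHunter cells for 90 min at 37 C, with 57 uM final dopamine (EC100) defining full response. Beta-arrestin recruitment detected by chemiluminescent reagent, read after 1 h at ambient temperature.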
* marks the source's active call; other numbers are inactive results; ? = inconclusive; nt = no result given; ! = a repeat was not active. Sampled rows, rich in hits. Any-hit rate of the full collection: about 2.4%.

SMILES	D2 antagonist	D2 PAM-1	D2 ag-1	D2 PAM-2	D2 ag-2
CN1CCN(c2oc(-c3ccccc3)nc2S(=O)(=O)c2ccc(Br)cc2)CC1	31*	-28	0	-25	-4
COC(=O)C(C)NC(=O)C12CC3CC(C1)CC(c1ccc(C)cc1)(C3)C2 (centres undefined)	6	-17	-1	-1	6
COc1cccc(NC(=O)C(=O)NCC(c2ccc3c(c2)OCO3)N2CCOCC2)c1 (centres undefined)	nt	nt	1	nt	nt
CCn1c(Cc2ccccc2)nnc1SCC(=O)Nc1ccccc1O	40*	2	-1	3	5
COc1ccc(CN2CCN(Cc3cc4ccccc4o3)CC2CCO)c(F)c1 (centres undefined)	13	-7	10	3	-5
CCOC(=O)c1c(Nc2ccccc2N)cc(C)nc1C	9	9	0	-1	1
COc1ccc([C@H]2CC(=O)C=C(c3ccc(F)nc3)C2)cc1OC	4	2	0	-6	1
CCC(O)(CCN1CCCCC1)c1ccccc1 (centres undefined)	-4	-14	0	-2	-3
c1ccc(Cn2nnnc2C(c2cccs2)N2CCSCC2)cc1 (centres undefined)	33*	-11	0	-13	-2
CCOC(=O)N1CCN(C(=O)COc2ccc(S(=O)(=O)Nc3ccc(OCC)cc3)cc2)CC1	4	13	0	11	1
Nc1nc(NCc2ccco2)nc(N2CCN(Cc3ccccc3)CC2)c1[N+](=O)[O-]	89*	-26	0	-15	-3
O=C(N/N=C/c1cccc(O)c1)N/N=C/c1cccc(O)c1	24	3	2	-4	2
COc1ccc(S(=O)(=O)n2nc(-c3ccco3)nc2NCc2ccc(C(C)C)cc2)cc1	nt	nt	2	-9	nt
Cc1cc(CN2CCCC(C(=O)Nc3cccc(-n4cccn4)c3)C2)cc(C)c1O (centres undefined)	38*	-34	1	-22	-4
Cc1cccc2cc(CN(Cc3ccc(F)cc3)Cc3nnnn3C3CCCC3)c(=O)[nH]c12	-2	-16	-1	-2	0
COc1ccc(-c2nnc(SCC(=O)c3[nH]c(C)c(C(C)=O)c3C)o2)cc1	-8	-4	0	38*	1
CCCN1C(=O)CSC1=Nc1ccccc1	5	-9	1	3	1
Cc1ccc(N(C)S(=O)(=O)c2ccc3[nH]c(=O)ccc3c2)cc1	nt	nt	2	-17	nt
Cc1ccccc1OCCN1CCCC1	-16	-4	3	-21	-5
COc1ccc(/C=N/N2C(=O)CSC2=S)cc1Br	33*	-2	8	-4	-2
Cc1nc(COc2ccc(C(=O)NCc3ccccc3CN3CCCCC3)cc2)cs1	-21	-5	-1	15	-3
COc1cc2ccccc2cc1C(=O)N1CCN(c2nc3c(F)cc(F)cc3s2)CC1	nt	nt	nt	-3	nt
Cc1nnc(SCC(=O)Nc2nccs2)s1	34*	7	-1	10	0
O=C(Nc1ccc(N2CCOCC2)cc1)c1ccc(Br)o1	71*	-2	0	5	1
O=C1CCC2c3[nH]c4ccccc4c3CCN12 (centres undefined)	nt	-9	nt	nt	3
SMILES	D2 antagonist	D2 PAM-1	D2 ag-1	D2 PAM-2	D2 ag-2
CCOc1ccc(CCNC(=O)c2cc(Nc3ccc(C)cc3C)nc3ccccc23)cc1OCC	nt	nt	0	-8	nt
COc1cc(OC)cc(C(=O)Nc2ccc(-n3cnnn3)c(C)c2)c1	38*	4	-2	3	-3
Cc1cc(OCC(=O)OCC(=O)N2CCc3ccccc3C2)ccc1Cl	24	1	0	36*	-2
O=C(CCCc1ccncc1)c1ccccc1	nt	-19	nt	nt	-2
Cc1ccc(C(C)C)c(OCc2n[nH]c(=S)o2)c1	-6	-7	0	14	2
O=C(NCC1CCCO1)C(=Cc1cccc([N+](=O)[O-])c1)C(=O)NCC1CCCO1 (centres undefined)	1	-3	1	8	3
CCCCn1nnnc1C(c1cccc2ccccc12)N1CCN(C/C=C/c2ccccc2)CC1 (centres undefined)	nt	-13	nt	nt	1
COc1cccc(/C=N/NC(=O)CNC(=O)c2ccncc2)c1O	-5	-1	1	65*	8
Cc1cc(C)nc(SCC(=O)c2ccc([N+](=O)[O-])cc2)n1	22	76*	0	-6	3
NC(=Nc1ccc(Cl)cc1)c1ccccc1	34*	1	29	-13	0
Cc1ccc(CNCCCSc2nc(C)cc(C)n2)cc1	63*	-3	0	-14	-4
Cc1cc(C)cc(NC(=O)CCCn2nc(C)c3c(C)n(-c4ccccc4)nc3c2=O)c1	-19	-11	1	33*!	-5
C/C(=N/NC(=O)CN(c1ccccc1)S(=O)(=O)c1ccccc1)c1ccccc1O	52*	-78	1	-17	1
O=C1NCN(c2ccccc2)C12CCN(CCCC(c1ccc(F)cc1)c1ccc(F)cc1)CC2	69*	-33	4	-26	-7
Cc1ccc(NC(=O)CN(C)S(=O)(=O)c2ccc3c(c2)CCC(=O)N3)c(C)c1	nt	nt	nt	-3	nt
COc1cccc(CNCc2cccc(Br)c2)c1OC	36*	-15	1	-10	7
COc1ccc(Cc2nc(-c3ccccn3)no2)cc1	34*	-1	1	5	-2
COC(=O)c1ccc(NC(=O)CCN2C(=O)NC(C)(C)C2=O)cc1	7	-3	0	-9	4
CCC(C)c1ccccc1OCCCCN1CCCC1 (centres undefined)	65*	-33	0	-23	0
CC(C)c1ccc(NC(=O)CSc2n[nH]c(=O)n2-c2cccnc2)cc1	31*	-3	0	5	2
